Screening data as filed in PubChem BioAssay.
ST2 IL33 inh = inhibitors of human ST2 (IL1RL1) binding to IL-33; Q01638; AlphaLISA ST2-Fc/biotin-IL-33 interaction, 1 h; inhibition, % for hits at 17 µM; 78,000 tested, 2.3% active; AID 1259354; in the data active means inhibition above about 30%
Target sequence (Q01638 whole entry, looked up): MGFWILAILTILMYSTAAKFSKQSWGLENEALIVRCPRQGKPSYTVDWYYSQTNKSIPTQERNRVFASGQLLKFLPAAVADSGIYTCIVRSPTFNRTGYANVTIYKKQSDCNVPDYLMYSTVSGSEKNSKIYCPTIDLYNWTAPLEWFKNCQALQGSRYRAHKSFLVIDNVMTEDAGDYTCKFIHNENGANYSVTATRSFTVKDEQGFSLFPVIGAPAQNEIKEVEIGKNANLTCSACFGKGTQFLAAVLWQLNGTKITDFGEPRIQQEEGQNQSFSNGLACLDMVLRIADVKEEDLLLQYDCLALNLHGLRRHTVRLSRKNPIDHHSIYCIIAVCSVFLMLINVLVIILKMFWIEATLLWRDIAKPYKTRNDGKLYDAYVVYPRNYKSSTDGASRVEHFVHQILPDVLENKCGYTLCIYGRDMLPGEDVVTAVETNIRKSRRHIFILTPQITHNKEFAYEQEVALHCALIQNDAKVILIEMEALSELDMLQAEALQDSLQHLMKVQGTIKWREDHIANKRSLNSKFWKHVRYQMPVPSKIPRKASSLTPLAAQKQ
* marks the source's active call; other numbers are inactive results; i = inactive. This is one part of a sample in which hits are shown more often than they occur.

SMILES	ST2 IL33 inh
CCN(CC)C[C@H]1CN2CC[C@H]1C[C@@H]2CNC(=O)c1ccco1	i
O=[N+]([O-])c1ccc(N2CCN(Cc3cccc(Cl)c3)CC2)cc1	36.0%*
O=C(O)C1Nc2c(F)cccc2C2C(Cl)C(Sc3ccccc3[N+](=O)[O-])CC12 (stereo not given)	34.0%*
CCCNC(=O)OC[C@H]1C[C@@H]2CCN1C[C@@H]2c1cc(-c2ccc(F)cc2)nn1C	i
CC[C@H]1CN2CC[C@H]1C[C@@H]2CNC(=S)Nc1ccc(F)cc1	i
O=C(c1cccc2ccnn12)N1C[C@@H]2C[C@H](C1)c1cccc(=O)n1C2	i
O=c1ccc(-c2ccccc2F)c2n1C[C@H]1C[C@@H]2CN(S(=O)(=O)c2cccs2)C1	i
COc1cccc(CN2CCN(c3ccc(F)cc3)CC2)c1	i
O=[N+]([O-])c1ccc(NCc2ccccc2)c2ncccc12	51.0%*
CC(c1c(O)c2ccccc2oc1=O)c1c(O)c2ccccc2oc1=O	36.0%*
COc1ccc(CN(C)C)c(OC(=O)N(C)C)c1	i
CN1CCN(Cc2cccc([N+](=O)[O-])c2)CC1	i
Cc1c(CCN)c2ccccc2n1-c1ccccc1	37.0%*
FC(F)(F)CCc1ccnc(N2CCOC3(CNCCOC3)C2)n1 (stereo not given)	i
CN1[C@H]2CC[C@@H]1CN(C(=O)NC1CCCC1)CC2	i
CCOc1ccccc1N1CCN(Cc2ccccc2C)CC1	i
Cc1ncc2c(c1CNC(=O)c1cn[nH]n1)CCNC2	i
Fc1ccccc1N1CCN(Cc2ccccc2)CC1	i
O=C(NC[C@H]1C[C@@H]2CCN1C[C@@H]2CN1CCSCC1)c1ccc2c(c1)OCO2	i
COc1ccccc1N1CCN(Cc2ccc(F)c(F)c2)CC1	i
O=[N+]([O-])c1ccc(NCCCN2CCOCC2)c2cccnc12	i
COc1ccc(S(=O)(=O)NC[C@H]2C[C@@H]3CCN2C[C@@H]3CN2CCN(C)CC2)cc1	i
COc1ccccc1N1CCN(C[C@H]2CN3CC[C@H]2C[C@@H]3CNC(=O)c2ccco2)CC1	i
CCC(CC)c1cc([C@H]2CN3CC[C@H]2C[C@@H]3CNC(=O)Nc2ccc(C(C)=O)cc2)nc(-c2ccncc2)n1	i
CCN1CCN(Cc2cc(Br)ccc2OC)CC1	i
SMILES	ST2 IL33 inh
Cc1ccccc1-n1c(/C=C2\C(=O)N(C)c3ccccc32)nc2ccccc2c1=O	49.0%*
CCC1CCC(NCCc2ccc(OC)cc2)CC1 (stereo not given)	i
COc1ccc(-n2c(/C=C/c3ccccc3)nc3ccccc3c2=O)cc1OC	i
COc1ccc(C2N(c3ccccn3)C(=O)C3CCCN32)cc1 (stereo not given)	i
Cc1ccccc1-n1c(Cc2ccccc2)nc2ccccc2c1=O	i
COc1cc(C(=O)N2CCC3(CC2)CN(C)CCN3C)ccn1	i
O=c1c2ccccc2nc(-c2ccccc2Cl)n1-c1ccccc1O	i
COc1ccc2c(CCN)c[nH]c2c1	i
COc1ccc(N2CCN(Cc3cccc([N+](=O)[O-])c3)CC2)cc1	i
Fc1ccc(CN2CCN(c3cccc(Cl)c3)CC2)c(F)c1	i
Cc1ccc(CN2[C@@H]3CC[C@H]2CN(C)C(=O)C3)s1	i
COc1ccc(C(c2c(O)c3ccccc3oc2=O)c2c(C)n(C)n(-c3ccccc3)c2=O)cc1 (stereo not given)	i
CC(C)(C)c1cn(C[C@H]2CC3CCN2C[C@@H]3C(=O)NC2CC2)nn1 (stereo not given in full)	i
Cc1cc(C=O)c(C)n1C1CCCCC1	30.0%*
CCOC(=O)c1c(C)n(C2CCCCC2)c2ccc(OC(C)=O)cc12	i
Cc1cc(OCC(=O)N2CCN(C)CC2)cc(C)c1Br	i
Cc1cccc(CN2CCN(c3ccccc3F)CC2)c1	i
Cc1cccc(N2CCN(Cc3ccc([N+](=O)[O-])cc3)CC2)c1C	47.0%*
CS(=O)(=O)N1CC(=O)Nc2ccc(Br)cc2C1c1ccccc1 (stereo not given)	i
O=C(O)CC(O)C(Cl)(Cl)Cl (stereo not given)	i
COc1cc(CN2CCN(c3cccc(C)c3C)CC2)ccc1O	i
CCOc1ccc(CN2CCN(c3ccc(OC)cc3)CC2)cc1	34.0%*
OC1(C(O)(C#CCN2CCCCC2)c2ccccc2)CCCC1 (stereo not given)	i
CCN1C(=O)NC(=O)/C(=C\c2cn(CC(=O)N3CCCC3)c3ccccc23)C1=O	i
Cc1ccccc1-c1ccc2n(c1=O)C[C@H]1C[C@@H]2CN(C(=O)Nc2ccccc2)C1	i
SMILES	ST2 IL33 inh
O=C(NC1CCCCCCC1)c1cn(CC2CCCO2)cc(C(=O)N2CCSCC2)c1=O (stereo not given)	i
NC(=O)c1ccc(NC(=O)c2cccn(Cc3ccccc3F)c2=O)cc1	i
COc1ccc(CN2CCN(c3ccccc3)CC2)cc1O	i
O=c1ccc(-c2ccc(OC(F)(F)F)cc2)c2n1C[C@@H]1CNC[C@H]2C1	i
O=C1NC(=O)C(=Cc2cn(CCOc3ccc4c(c3)OCO4)c3ccccc23)C(=O)N1	35.0%*
O=[N+]([O-])c1ccc(N2CCCCC2)c2ncccc12	62.0%*
Cn1nc(-c2ccc(F)cc2)cc1[C@H]1CN2CC[C@H]1C[C@@H]2CN	i
NC(=O)c1ccc(OCC(O)CN2CC=C(c3ccc(F)cc3)CC2)cc1 (stereo not given)	i
CCOc1ccccc1N1CCN(Cc2cccc(C)c2)CC1	i
CCOC(=O)Cc1csc(NC(=O)c2cccn(Cc3ccc(C(F)(F)F)cc3)c2=O)n1	i
COc1cccc(N2CCN(Cc3ccccc3OC)CC2)c1	i
COCCNC(=O)[C@H]1CN2CCC1C[C@@H]2Cn1cc(-c2ccc(OC)cc2)nn1 (stereo not given in full)	i
CN1CCN(Cc2cccc(Br)c2)CC1	i
COc1ccc(N2CCN(Cc3cccc(Cl)c3Cl)CC2)cc1	32.0%*
O=C(Nc1ccc2n(c1=O)C[C@H]1C[C@@H]2CN(C(=O)Cc2cccs2)C1)C1CCCCC1	i
Oc1cccc(CN2CCN(c3ccc(F)cc3)CC2)c1	i
Fc1ccc(CN2CCN(c3cccc(Cl)c3)CC2)cc1	i
CCN(CC)C[C@H]1CN2CC[C@H]1C[C@@H]2CNS(=O)(=O)c1ccc(C)cc1	i
O=c1c2ccccc2nc(/C=C/c2ccccc2)n1-c1ccccc1F	i
O=[N+]([O-])c1ccc(O)cc1CN1CCN(Cc2ccccc2)CC1	i
CCN1CCN(Cc2ccc(N(C)C)cc2)CC1	32.0%*
C=C[C@H]1CN2CC[C@H]1C[C@@H]2CNC(=S)Nc1cccc2ccccc12	i
Cc1ccccc1N1CCN(Cc2ccc(N(C)C)cc2)CC1	45.0%*
CC[C@H]1CN2CC[C@H]1C[C@@H]2CNC(=S)NCC1CCCCC1	i
COc1ccc(Br)cc1CN1CCN(c2ccccc2C)CC1	i
SMILES	ST2 IL33 inh
O[C@H]1C[C@@H]2CN(Cc3cnc(C4CCCCC4)nc3)C[C@@H]2C[C@@H]1O	i
CCN(CC)C[C@H]1CN2CC[C@H]1C[C@@H]2CNC(=O)COC	i
COc1ccc(CCNC2CCC(C)C2)cc1 (stereo not given)	50.0%*
Cc1c(C(=O)N2CCC3(CC2)OCCO3)oc2ccc(S(=O)(=O)N3CCC(C)CC3)cc12	i
O=[N+]([O-])c1ccc(N2CCN(Cc3cccc(Br)c3)CC2)cc1	32.0%*
Cc1cccc(CN2CCN(c3ccccc3Cl)CC2)c1	i
Cc1c(C(c2ccccc2Cl)c2c(O)c3ccccc3oc2=O)c(=O)n(-c2ccccc2)n1C (stereo not given)	i
CCOC(=O)c1c(C)n(C(C)C)c2ccc(OC)cc12	i
